Experiments:
[1] = target: T1, Ephrin type-A receptor 3 (Homo sapiens) (UniProt P29320); conditions: at 10 µM
T1 sequence (whole entry): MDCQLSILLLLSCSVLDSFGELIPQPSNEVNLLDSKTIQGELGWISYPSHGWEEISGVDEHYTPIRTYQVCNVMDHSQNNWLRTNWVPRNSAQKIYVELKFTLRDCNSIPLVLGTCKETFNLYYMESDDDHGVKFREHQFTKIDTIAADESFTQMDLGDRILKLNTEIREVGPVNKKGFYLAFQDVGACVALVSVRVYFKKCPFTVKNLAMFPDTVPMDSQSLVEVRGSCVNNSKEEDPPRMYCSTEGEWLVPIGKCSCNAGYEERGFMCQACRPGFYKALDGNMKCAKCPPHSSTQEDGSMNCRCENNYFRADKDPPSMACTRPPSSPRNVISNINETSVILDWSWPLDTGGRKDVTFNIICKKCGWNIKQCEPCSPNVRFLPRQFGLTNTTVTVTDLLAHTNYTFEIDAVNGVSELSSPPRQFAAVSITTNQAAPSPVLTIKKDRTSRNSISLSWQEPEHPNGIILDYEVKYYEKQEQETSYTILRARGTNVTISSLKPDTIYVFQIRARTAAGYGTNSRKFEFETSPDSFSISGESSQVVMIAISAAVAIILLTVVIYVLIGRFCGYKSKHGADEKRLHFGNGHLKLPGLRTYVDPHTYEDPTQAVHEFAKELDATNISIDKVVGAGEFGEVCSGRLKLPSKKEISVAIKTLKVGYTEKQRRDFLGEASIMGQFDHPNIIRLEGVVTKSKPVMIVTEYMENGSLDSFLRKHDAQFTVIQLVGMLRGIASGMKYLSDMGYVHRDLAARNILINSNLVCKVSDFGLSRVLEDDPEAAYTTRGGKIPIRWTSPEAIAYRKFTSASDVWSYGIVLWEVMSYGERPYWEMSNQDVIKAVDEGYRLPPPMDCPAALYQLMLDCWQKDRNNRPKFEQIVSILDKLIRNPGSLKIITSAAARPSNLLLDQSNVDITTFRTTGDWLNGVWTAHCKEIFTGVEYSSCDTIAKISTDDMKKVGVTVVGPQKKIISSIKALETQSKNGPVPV

[2] = target: Ephrin type-A receptor 4 (Homo sapiens) (UniProt P54764); conditions: at 1 µM
Sequence of Ephrin type-A receptor 4 (Homo sapiens) (P54764 whole entry): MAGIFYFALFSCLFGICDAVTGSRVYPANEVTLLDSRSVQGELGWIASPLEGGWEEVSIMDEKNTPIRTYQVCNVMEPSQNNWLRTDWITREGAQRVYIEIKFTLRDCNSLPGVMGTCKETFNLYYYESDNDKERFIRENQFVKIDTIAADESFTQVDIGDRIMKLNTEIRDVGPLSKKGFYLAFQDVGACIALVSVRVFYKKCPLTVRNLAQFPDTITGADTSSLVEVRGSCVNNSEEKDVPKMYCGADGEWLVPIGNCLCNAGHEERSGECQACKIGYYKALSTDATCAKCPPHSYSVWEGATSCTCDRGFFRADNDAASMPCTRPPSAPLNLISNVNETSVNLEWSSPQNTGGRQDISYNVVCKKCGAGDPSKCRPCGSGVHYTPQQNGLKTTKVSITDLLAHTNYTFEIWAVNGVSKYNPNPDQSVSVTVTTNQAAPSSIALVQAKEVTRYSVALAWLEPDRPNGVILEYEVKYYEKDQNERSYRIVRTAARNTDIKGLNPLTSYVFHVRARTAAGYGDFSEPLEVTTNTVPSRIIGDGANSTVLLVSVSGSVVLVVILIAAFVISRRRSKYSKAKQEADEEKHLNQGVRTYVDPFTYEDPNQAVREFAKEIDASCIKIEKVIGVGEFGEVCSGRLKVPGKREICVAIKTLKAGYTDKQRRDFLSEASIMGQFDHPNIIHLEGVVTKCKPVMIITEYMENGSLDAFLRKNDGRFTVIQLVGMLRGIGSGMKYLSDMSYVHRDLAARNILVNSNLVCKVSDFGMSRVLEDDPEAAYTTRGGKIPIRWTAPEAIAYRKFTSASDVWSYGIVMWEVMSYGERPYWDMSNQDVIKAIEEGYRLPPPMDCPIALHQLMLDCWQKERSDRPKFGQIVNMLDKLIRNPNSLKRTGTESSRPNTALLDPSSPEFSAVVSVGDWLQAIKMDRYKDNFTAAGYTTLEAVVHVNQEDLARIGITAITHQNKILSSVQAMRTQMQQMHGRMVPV

[3] = target: Ephrin type-A receptor 4 (Homo sapiens) (UniProt P54764); conditions: at 10 µM
[4] = target: Ephrin type-A receptor 5 (Homo sapiens) (UniProt P54756); conditions: at 1 µM
Sequence of Ephrin type-A receptor 5 (Homo sapiens) (P54756 whole entry): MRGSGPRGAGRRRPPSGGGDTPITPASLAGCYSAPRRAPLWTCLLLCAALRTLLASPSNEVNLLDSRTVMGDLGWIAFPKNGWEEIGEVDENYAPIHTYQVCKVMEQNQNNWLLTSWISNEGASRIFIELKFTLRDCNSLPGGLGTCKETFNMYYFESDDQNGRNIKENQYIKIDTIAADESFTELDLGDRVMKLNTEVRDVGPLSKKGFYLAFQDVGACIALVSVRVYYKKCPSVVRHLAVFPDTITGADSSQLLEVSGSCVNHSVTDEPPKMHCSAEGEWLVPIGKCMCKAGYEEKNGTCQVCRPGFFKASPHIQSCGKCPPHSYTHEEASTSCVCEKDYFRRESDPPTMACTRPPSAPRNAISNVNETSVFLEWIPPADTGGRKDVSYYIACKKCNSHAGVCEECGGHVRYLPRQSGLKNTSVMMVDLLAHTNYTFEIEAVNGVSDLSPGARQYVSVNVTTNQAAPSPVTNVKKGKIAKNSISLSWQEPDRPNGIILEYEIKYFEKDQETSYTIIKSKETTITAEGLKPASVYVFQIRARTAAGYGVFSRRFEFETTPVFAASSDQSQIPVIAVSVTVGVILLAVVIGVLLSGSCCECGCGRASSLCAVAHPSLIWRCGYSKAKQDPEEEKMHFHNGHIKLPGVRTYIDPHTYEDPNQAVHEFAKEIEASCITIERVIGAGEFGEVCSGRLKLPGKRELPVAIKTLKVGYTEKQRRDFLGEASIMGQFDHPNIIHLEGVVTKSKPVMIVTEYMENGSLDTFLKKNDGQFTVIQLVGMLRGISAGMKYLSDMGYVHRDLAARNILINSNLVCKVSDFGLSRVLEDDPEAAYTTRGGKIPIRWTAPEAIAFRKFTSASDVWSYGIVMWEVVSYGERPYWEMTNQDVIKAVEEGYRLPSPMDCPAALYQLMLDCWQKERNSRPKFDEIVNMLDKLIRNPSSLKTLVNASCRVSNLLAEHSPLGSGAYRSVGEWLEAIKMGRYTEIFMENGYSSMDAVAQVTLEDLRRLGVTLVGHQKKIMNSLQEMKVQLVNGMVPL

[5] = target: Ephrin type-A receptor 5 (Homo sapiens) (UniProt P54756); conditions: at 10 µM
[6] = target: Ephrin type-A receptor 7 (Homo sapiens) (UniProt Q15375); conditions: at 1 µM
Sequence of Ephrin type-A receptor 7 (Homo sapiens) (Q15375 28-998 limits assumed): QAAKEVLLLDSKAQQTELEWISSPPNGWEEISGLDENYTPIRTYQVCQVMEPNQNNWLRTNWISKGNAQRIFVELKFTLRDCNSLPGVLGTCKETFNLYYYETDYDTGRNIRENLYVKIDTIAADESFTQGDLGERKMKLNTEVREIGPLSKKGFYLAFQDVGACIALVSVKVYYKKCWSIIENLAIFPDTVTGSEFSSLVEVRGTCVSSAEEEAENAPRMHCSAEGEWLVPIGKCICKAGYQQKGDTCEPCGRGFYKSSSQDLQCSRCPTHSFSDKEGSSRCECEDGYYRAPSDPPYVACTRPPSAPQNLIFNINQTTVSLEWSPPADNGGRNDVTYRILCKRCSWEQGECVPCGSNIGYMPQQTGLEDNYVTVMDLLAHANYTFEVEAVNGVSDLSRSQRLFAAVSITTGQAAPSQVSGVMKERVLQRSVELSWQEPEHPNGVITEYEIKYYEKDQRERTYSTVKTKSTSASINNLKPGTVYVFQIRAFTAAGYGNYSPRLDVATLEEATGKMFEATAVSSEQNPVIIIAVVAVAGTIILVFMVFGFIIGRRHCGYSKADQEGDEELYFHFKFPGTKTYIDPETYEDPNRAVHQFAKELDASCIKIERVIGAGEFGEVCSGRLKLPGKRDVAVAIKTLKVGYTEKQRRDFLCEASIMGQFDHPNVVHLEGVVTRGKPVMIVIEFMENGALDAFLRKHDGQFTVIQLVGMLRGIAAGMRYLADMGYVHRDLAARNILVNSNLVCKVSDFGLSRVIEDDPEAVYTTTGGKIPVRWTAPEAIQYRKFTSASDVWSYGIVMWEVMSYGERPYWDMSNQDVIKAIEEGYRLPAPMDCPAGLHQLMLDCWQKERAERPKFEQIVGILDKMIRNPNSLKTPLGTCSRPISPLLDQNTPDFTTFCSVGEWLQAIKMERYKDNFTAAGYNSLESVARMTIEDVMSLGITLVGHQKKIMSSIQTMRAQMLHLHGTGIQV

[7] = target: Ephrin type-A receptor 7 (Homo sapiens) (UniProt Q15375); conditions: at 10 µM
[8] = target: T2, Ephrin type-A receptor 8 (Homo sapiens) (UniProt P29322); conditions: at 1 µM
T2 sequence (whole entry): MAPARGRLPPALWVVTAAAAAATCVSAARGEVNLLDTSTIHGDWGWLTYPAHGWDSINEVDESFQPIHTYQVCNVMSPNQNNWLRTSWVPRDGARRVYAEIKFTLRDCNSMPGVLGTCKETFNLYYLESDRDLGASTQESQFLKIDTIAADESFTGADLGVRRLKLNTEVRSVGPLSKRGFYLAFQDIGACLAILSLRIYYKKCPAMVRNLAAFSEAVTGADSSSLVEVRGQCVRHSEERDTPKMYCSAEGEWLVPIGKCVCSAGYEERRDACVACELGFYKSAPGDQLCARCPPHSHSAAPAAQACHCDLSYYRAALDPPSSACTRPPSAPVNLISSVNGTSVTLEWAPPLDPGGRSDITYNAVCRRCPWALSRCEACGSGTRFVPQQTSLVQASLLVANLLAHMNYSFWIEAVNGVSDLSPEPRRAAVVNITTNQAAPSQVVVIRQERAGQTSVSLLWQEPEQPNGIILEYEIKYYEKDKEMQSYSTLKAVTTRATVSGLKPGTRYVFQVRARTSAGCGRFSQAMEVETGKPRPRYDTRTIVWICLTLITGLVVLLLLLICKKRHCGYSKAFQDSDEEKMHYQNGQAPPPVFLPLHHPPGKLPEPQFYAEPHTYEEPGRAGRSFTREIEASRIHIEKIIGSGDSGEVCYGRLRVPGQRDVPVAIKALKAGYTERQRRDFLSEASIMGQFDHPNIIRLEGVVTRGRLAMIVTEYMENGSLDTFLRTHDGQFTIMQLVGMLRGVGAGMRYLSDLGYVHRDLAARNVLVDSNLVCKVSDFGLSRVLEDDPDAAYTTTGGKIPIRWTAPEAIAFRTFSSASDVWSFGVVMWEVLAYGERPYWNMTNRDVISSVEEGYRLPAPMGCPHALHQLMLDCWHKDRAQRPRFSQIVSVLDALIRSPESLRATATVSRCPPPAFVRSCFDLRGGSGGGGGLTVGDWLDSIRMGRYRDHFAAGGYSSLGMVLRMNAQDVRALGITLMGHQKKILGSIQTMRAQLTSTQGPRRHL

[9] = target: T2, Ephrin type-A receptor 8 (Homo sapiens); conditions: at 10 µM
[10] = target: T3, Ephrin type-B receptor 1 (Homo sapiens) (UniProt P54762); conditions: at 1 µM
T3 sequence (whole entry): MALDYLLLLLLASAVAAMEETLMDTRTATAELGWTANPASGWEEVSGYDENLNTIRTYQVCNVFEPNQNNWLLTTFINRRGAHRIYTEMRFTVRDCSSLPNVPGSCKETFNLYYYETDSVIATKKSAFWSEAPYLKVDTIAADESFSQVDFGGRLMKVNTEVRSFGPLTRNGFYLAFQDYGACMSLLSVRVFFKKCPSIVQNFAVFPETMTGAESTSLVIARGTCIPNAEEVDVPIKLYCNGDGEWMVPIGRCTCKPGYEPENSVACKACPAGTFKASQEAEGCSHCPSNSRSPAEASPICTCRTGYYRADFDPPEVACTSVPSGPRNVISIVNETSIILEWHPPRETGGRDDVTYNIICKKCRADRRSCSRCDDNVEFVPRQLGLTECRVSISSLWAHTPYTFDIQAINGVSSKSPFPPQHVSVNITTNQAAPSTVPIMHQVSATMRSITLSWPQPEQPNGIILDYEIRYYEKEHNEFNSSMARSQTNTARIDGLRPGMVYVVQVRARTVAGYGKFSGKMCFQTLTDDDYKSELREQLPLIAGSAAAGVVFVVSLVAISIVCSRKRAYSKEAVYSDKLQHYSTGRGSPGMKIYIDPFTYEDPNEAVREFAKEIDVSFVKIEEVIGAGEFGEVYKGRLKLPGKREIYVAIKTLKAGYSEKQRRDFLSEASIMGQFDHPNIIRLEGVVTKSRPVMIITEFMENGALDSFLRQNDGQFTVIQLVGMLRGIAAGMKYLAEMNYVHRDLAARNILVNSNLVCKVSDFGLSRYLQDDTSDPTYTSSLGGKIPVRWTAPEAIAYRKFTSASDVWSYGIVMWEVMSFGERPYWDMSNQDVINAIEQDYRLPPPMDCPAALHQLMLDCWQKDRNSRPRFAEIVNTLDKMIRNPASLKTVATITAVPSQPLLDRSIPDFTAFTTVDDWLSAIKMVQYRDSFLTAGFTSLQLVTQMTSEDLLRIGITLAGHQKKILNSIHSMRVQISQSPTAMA

[11] = target: T3, Ephrin type-B receptor 1 (Homo sapiens); conditions: at 10 µM
[12] = target: Receptor tyrosine-protein kinase erbB-4 (Homo sapiens) (UniProt Q15303); conditions: at 1 µM
Sequence of Receptor tyrosine-protein kinase erbB-4 (Homo sapiens) (Q15303 whole entry): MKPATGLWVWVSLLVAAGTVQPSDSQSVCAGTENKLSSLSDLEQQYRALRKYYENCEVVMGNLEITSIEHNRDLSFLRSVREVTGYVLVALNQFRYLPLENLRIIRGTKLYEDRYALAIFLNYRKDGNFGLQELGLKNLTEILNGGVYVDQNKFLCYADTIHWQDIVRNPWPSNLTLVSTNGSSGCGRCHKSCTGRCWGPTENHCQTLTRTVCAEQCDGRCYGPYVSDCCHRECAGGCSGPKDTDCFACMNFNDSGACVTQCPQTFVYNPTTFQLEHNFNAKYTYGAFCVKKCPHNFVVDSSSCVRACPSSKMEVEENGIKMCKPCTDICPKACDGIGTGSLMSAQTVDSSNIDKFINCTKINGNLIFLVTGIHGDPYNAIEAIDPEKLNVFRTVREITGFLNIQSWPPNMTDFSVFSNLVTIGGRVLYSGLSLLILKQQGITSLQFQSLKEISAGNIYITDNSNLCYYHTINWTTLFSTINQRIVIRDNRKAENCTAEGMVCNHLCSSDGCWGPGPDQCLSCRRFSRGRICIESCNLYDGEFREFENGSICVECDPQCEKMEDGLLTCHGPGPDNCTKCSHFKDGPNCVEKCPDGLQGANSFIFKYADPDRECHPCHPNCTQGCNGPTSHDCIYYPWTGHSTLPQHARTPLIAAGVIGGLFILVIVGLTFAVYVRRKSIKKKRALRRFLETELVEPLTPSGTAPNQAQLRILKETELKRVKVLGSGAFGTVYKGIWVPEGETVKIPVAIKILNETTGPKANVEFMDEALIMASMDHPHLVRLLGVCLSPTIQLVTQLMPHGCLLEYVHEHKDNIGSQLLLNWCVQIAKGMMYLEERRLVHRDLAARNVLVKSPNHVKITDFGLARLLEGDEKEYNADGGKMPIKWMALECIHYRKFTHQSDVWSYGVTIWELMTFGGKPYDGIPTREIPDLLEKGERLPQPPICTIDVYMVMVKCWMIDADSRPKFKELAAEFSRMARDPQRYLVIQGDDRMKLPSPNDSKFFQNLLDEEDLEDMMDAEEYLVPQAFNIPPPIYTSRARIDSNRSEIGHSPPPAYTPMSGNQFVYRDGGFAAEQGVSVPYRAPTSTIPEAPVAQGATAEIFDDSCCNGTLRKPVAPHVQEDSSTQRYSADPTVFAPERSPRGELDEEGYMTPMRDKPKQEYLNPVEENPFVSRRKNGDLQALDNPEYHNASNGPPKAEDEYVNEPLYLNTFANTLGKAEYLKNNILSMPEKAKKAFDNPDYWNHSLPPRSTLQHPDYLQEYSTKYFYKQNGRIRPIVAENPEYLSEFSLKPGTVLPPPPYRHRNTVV

[13] = target: Receptor tyrosine-protein kinase erbB-4 (Homo sapiens) (UniProt Q15303); conditions: at 10 µM
[14] = target: Focal adhesion kinase 1 (Homo sapiens) (UniProt Q05397); conditions: at 1 µM

Question: Which results are given for `COc1cc2ncnc(Nc3ccc(NC(=O)c4ccccc4)cc3)c2cc1OC`?
Answer: residual activity [1]: 102%; residual activity [2]: 109%; residual activity [3]: 102%; residual activity [4]: 104%; residual activity [5]: 97%; residual activity [6]: 92%; residual activity [7]: 66%; residual activity [8]: 103%; residual activity [9]: 103%; residual activity [10]: 97%; residual activity [11]: 83%; residual activity [12]: 35%; residual activity [13]: 6%; residual activity [14]: 142%

— ChEMBL document CHEMBL2218924, “A broad activity screen in support of a chemogenomic map for kinase signalling research and drug discovery” (Biochem J, 2013)
